PubChem BioAssay (NCATS)
Records with an inconclusive call do not appear. Active and inactive are the calls of the source. Calls come from the whole dose curve; as a rule, active = well fitted curve in the direction sought with a large enough effect; inconclusive = small, poorly fitted or top-dose-only effect, or another doubt; inactive = no such curve, though single readings can be large; an effect the other way counts as inactive or inconclusive.

Key:
[1] = Cell Viability - LYMP2-001 (AID 921); details: LYMP2-001 lymphoblastoid cell viability; series mostly up to 92.2 µM; note: nearly all actives have a fitted effect of over 70% in size
Procedure, shortened: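 qHTS, 1536-well; lymphoblastoid cells, 24 hr compound, 37 C; ATP by CellTiter-Glo, 30 min RT; luminescence; Hill-fit AC50.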

[2] = Confirmation and Secondary Assay for Modulators of Hemoglobin Beta Chain Splicing at IVS2 705 locus (AID 930); details: HeLa EGFP-705 splicing reporter, GFP fluorescence, 48 h; series mostly up to 38.3 µM;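 note: HeLa cells stably expressing the EGFP-705 splicing reporter; GFP fluorescence per well restored by corrected splicing of the IVS2-705 intron in EGFP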
Procedure, shortened: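 HeLa cells stably carrying EGFP interrupted by mutant beta-globin intron 2 (IVS2-705) treated 2 days at 37C with compound; 500 nM antisense PNA as control. Correct splicing read as total peak GFP intensity per well by laser-scanning cytometry.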

[3] = MultiTox-Fluor Cytotoxicity Assay - LYMP1-001 - Dead Cells (AID 946); details: LYMP1-001 lymphoblastoid cells, dead-cell protease fluorescence; series mostly up to 92.2 µM
Procedure, shortened: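 LYMP1-001 lymphoblastoid cells (2500/well) treated 16 h at 37 C. Dead-cell protease cleavage of bis-AAF-R110 read at Ex/Em 485/520. Normalized to DMSO and 15 uM tetraoctylammonium bromide; AC50 from Hill fits.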

[4] = Cell Viability - LYMP1-002 - Assay at 16 hr (AID 948); details: LYMP1-002 lymphoblastoid cell viability; series mostly up to 92.2 µM
Procedure, shortened: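 Acute cytotoxicity is scored as a concentration-dependent fall in intracellular ATP in a human lymphoblastoid line (LYMP1-002) after 16 hr compound exposure at 37 C, measured by luciferase luminescence.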

[5] = MultiTox-Fluor Cytotoxicity Assay - LYMP1-002 - Live Cells (AID 955); details: LYMP1-002 lymphoblastoid live-cell protease fluorescence viability; series mostly up to 46.1 µM
Procedure, shortened: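 In this qHTS viability format, lymphoblastoid cells (LYMP1-002, human) received compound for 16 hr at 37 C. Fluorogenic GF-AFC cleavage by viable cells was detected at 405/510 nm after 1 h at room temperature.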

[6] = MultiTox-Fluor Cytotoxicity Assay - LYMP1-002 - Dead Cells (AID 960); details: LYMP1-002 lymphoblastoid cells, dead-cell protease fluorescence; series mostly up to 46.1 µM; note: nearly all actives have a fitted effect of over 60% in size
Procedure, shortened: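 Concentration-dependent increases in membrane-leaked protease activity are quantified in LYMP1-002 cells after 16 hr treatment; values are normalized against DMSO and tetraoctylammonium bromide (15 uM) controls and AC50 derived by Hill modeling.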

[7] = MultiTox-Fluor Cytotoxicity Assay - LYMP1-003 - Dead Cells (AID 961); details: LYMP1-003 lymphoblastoid cells, dead-cell protease fluorescence; series mostly up to 92.2 µM; note: nearly all actives have a fitted effect of over 70% in size
Procedure, shortened: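 LYMP1-003 human lymphoblastoid cells (2500/well) exposed to compound 16 h at 37 C in complete medium; dead-cell protease read with bis-AAF-R110 fluorescence (Ex/Em 485/520) after 60 min at room temperature. Normalized to DMSO and 15 uM tetraoctylammonium bromide; AC50 from Hill fit.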

[8] = MultiTox-Fluor Cytotoxicity Assay - LYMP1-003 - Live Cells (AID 962); details: LYMP1-003 lymphoblastoid cells, MultiTox-Fluor live-cell protease fluorescence; series mostly up to 92.2 µM;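 note: cytotoxic hits lower the live-cell protease signal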
Procedure, shortened: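 Human lymphoblastoid line LYMP1-003 in complete culture medium, treated 16 hr with titrated compounds. Viable cells quantified via cell-permeant GF-AFC substrate fluorescence; AC50 derived by Hill fitting.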

[9] = Cell Viability - LYMP1-003 - Assay at 24 hr (AID 963); details: LYMP1-003 lymphoblastoid cell viability; series mostly up to 92.2 µM
Procedure, shortened: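 The lymphoblastoid line was treated with titrated compounds for 24 hours, and viable cell number estimated from luciferase-based ATP luminescence.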

[10] = Cell Viability - LYMP1-003 - Assay at 40 hr (AID 964); details: LYMP1-003 lymphoblastoid viability; series mostly up to 92.2 µM; note: nearly all actives have a fitted effect of over 60% in size
Procedure, shortened: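 Acute toxicity is scored as a concentration-dependent loss of intracellular ATP in LYMP1-003 cells (2500/well, complete medium) after 40 hr at 37 C, measured by CellTiter-Glo luminescence; AC50 values derive from standard Hill modelling.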

[11] = Cell Viability - LYMP2-003 (AID 965); details: LYMP2-003 lymphoblastoid cell viability; series mostly up to 92.2 µM;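 note: cells exposed to compounds for 24 h before reading; nearly all actives have a fitted effect of over 50% in size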
Procedure, shortened: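 Acute cytotoxicity is scored as a concentration-dependent drop in intracellular ATP, measured by luciferase luminescence in human lymphoblastoid cells treated for 24 hours at 37 C. AC50 values derive from Hill-equation modelling.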

[12] = Cell Viability - LYMP2-004 (AID 966); details: LYMP2-004 lymphoblastoid cell viability, qHTS; series mostly up to 92.2 µM; note: nearly all actives have a fitted effect of over 65% in size
Procedure, shortened: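 Viable-cell number estimated from ATP luminescence (CellTiter-Glo) in 2500 human lymphoblastoid cells/well after 24 hr at 37 C with compound. AC50 fitted to the standard Hill equation.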

[13] = Cell Viability - LYMP2-005 (AID 967); details: LYMP2-005 lymphoblastoid cell viability; series mostly up to 92.2 µM
Procedure, shortened: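 qHTS viability screen in LYMP2-005 cells: 24 h at 37 C with compound, ATP luminescence via CellTiter-Glo, AC50 from Hill curves.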

[14] = Cell Viability - LYMP2-009 (AID 968); details: LYMP2-009 lymphoblastoid cell viability; series mostly up to 92.2 µM; note: nearly all actives have a fitted effect of over 55% in size
[15] = Cell Viability - LYMP2-011 (AID 969); details: LYMP2-011 lymphoblastoid cells viability; series mostly up to 92.2 µM; note: nearly all actives have a fitted effect of over 60% in size
Procedure, shortened: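 Cells seeded at 2500 per well rest 5 hr before compound addition, then incubate 24 hr at 37 C. CellTiter-Glo reagent is added for 30 min at room temperature before luminescence detection.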

[16] = Cell Viability - LYMP2-013 (AID 970); details: LYMP2-013 lymphoblastoid cells viability; series mostly up to 92.2 µM; note: nearly all actives have a fitted effect of over 55% in size
Procedure, shortened: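 In complete culture medium, human lymphoblastoid cells were dosed for 24 hr at 37 C, with tetraoctylammonium bromide (6.4pM to 92 uM) as positive control. Viability reflects luciferase-based ATP signal; AC50 derived from concentration-response curves.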

[17] = Cell Viability - LYMP2-021 (AID 974); details: LYMP2-021 lymphoblastoid cells viability; series mostly up to 92.2 µM;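 note: compound exposure lasts 24 hours at 37 °C; nearly all actives have a fitted effect of over 55% in size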
Procedure, shortened: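 In qHTS format, compounds are tested against 2500 lymphoblastoid cells per well for 24 h; viable cell number is inferred from ATP-driven luciferase light, and Hill-equation fitting yields AC50 values.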

[18] = Cell Viability - LYMP2-023 (AID 975); details: LYMP2-023 lymphoblastoid cell viability; series mostly up to 92.2 µM;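 note: cellular ATP measured by luciferase luminescence as viability proxy; cells exposed to compound for 24 hours at 37 °C; nearly all actives have a fitted effect of over 55% in size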
Procedure, shortened: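 In this qHTS, ATP-based luciferase luminescence (CellTiter-Glo) is quantified in human lymphoblastoid cells after 24 hr compound treatment at 37 C; tetraoctylammonium bromide serves as positive control. Concentration-response curves are Hill-fitted to give AC50.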

[19] = Cell Viability - LYMP2-025 (AID 976); details: LYMP2-025 lymphoblastoid cell viability; series mostly up to 92.2 µM
Procedure, shortened: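 Luminescent ATP readout after 24 hr treatment of a human lymphoblastoid line (LYMP2-025, 2500 cells/well, 37 C). Reagent developed 30 min at room temperature; AC50 fitted with the Hill equation.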

Measured: Potency

O=[N+]([O-])c1ccc(O)c([N+](=O)[O-])c1
inactive: all assays above
